Measurements: PubChem BioAssay AID1159580 (chemical genetic matrix, 2015)
Among all 5,500 compounds or so, about 2,000 (36%) were called active. Inconclusive results (about 18%) are left out. Rule as the data show it: active = normalized growth mostly below about 0.91 (no sharp cut-off); inconclusive = no clear call, values can overlap the other calls; inactive = mostly above about 0.92. Some of the results follow.

Experiment: chemical genetic growth profiling, strain panel (AID 1159580);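 also: tested at 20 µM; growth read once vehicle control cultures reached saturation at 30 °C; 1 = growth at the plate median or of vehicle wells; lower values mean less growth of the strain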
Settings: S. cerevisiae deletion strains, growth OD

Measured: normalized growth

Oc1c(I)cc(Cl)c2cccnc12
active: locus YAL021C, strain ccr4, hits give low values 0.0783 | locus YAL026C, strain drs2, hits give low values 0.0852 | locus YAL030W, strain snc1, hits give low values 0.074 | locus YBL061C, strain skt5, hits give low values 0.0782 | locus YBR009C, strain hhf1, hits give low values 0.0791 | locus YBR023C, strain chs3, hits give low values 0.0818 | locus YBR171W, strain sec66, hits give low values 0.115 | locus YBR231C, strain swc5, hits give low values 0.0829 | locus YBR279W, strain paf1, hits give low values 0.0782 | locus YCL011C, strain gbp2, hits give low values 0.0716 | locus YCL016C, strain dcc1, hits give low values 0.0859 | locus YCL061C, strain MRC1, hits give low values 0.0889 | locus YCL069W, strain vba3, hits give low values 0.0861 | locus YCR088W, strain abp1, hits give low values 0.0839 | locus YDL005C, strain med2, hits give low values 0.0947 | locus YDL040C, strain nat1, hits give low values 0.0731 | locus YDR001C, strain nth1, hits give low values 0.0804 | locus YDR069C, strain doa4, hits give low values 0.0805 | locus YDR137W, strain rgp1, hits give low values 0.12 | locus YDR159W, strain sac3, hits give low values 0.115 | locus YDR195W, strain ref2 0.156 | locus YDR297W, strain sur2, hits give low values 0.074 | locus YDR334W, strain swr1, hits give low values 0.0896 | locus YDR335W, strain msn5, hits give low values 0.0873 | locus YDR392W, strain spt3, hits give low values 0.119 | locus YEL003W, strain gim4, hits give low values 0.0685 | locus YEL037C, strain rad23, hits give low values 0.0804 | locus YEL061C, strain CIN8 (second series), hits give low values 0.0788 | locus YER015W, strain faa2, hits give low values 0.0769 | locus YER016W, strain bim1, hits give low values 0.0802 | locus YER111C, strain swi4, hits give low values 0.103 | locus YER155C, strain BEM2 (second series), hits give low values 0.127 | locus YFR010W, strain ubp6, hits give low values 0.0904 | locus YGL167C, strain pmr1, hits give low values 0.0969 | locus YGL173C, strain kem1, hits give low values 0.088 | locus YGL227W, strain vid30, hits give low values 0.0887 | locus YGL240W, strain doc1, hits give low values 0.104 | locus YGL253W, strain hxk2, hits give low values 0.0777 | locus YHR013C, strain ard1, hits give low values 0.139 | locus YHR027C, strain rpn1, hits give low values 0.0784 | locus YHR030C, strain SLT2, hits give low values 0.148 | locus YHR079C, strain IRE1, hits give low values 0.134 | locus YHR142W, strain chs7, hits give low values 0.104 | locus YJL092W, strain hpr5, hits give low values 0.0829 | locus YJL095W, strain BCK1 (second series), hits give low values 0.0763 | locus YJL095W, strain BCK1, hits give low values 0.127 | locus YJL115W, strain asf1, hits give low values 0.101 | locus YJL129C, strain trk1, hits give low values 0.102 | locus YJL154C, strain vps35, hits give low values 0.0859 | locus YJL164C, strain tpk1, hits give low values 0.0769 | locus YJL166W, strain qcr8, hits give low values 0.0785 | locus YJR066W, strain TOR1, hits give low values 0.00414 | locus YKL160W, strain elf1, hits give low values 0.0922 | locus YKR026C, strain gcn3, hits give low values 0.0898 | locus YKR091W, strain srl3, hits give low values 0.0766 | locus YLL001W, strain dnm1, hits give low values 0.0857 | locus YLL026W, hits give low values 0.0726 | locus YLL041C, strain sdh2, hits give low values 0.0731 | locus YLR027C, strain aat2, hits give low values 0.071 | locus YLR113W, strain HOG1, hits give low values 0.163 | locus YLR221C, strain rsa3, hits give low values 0.0761 | locus YLR258W, strain gsy2, hits give low values 0.0743 | locus YLR262C, strain YPT6 (second series), hits give low values 0.0974 | locus YLR320W, strain mms22, hits give low values 0.0998 | locus YLR342W, strain FKS1, hits give low values 0.0803 | locus YLR357W, strain rsc2, hits give low values 0.172 | locus YLR370C, strain arc18, hits give low values 0.0859 | locus YLR384C, strain iki3, hits give low values 0.0798 | locus YML120C, strain ndi1, hits give low values 0.0749 | locus YMR058W, strain fet3, hits give low values 0.0885 | locus YMR125W, strain sto1, hits give low values 0.106 | locus YMR129W, hits give low values 0.0728 | locus YMR205C, strain PFK2, hits give low values 0.11 | locus YMR231W, strain pep5, hits give low values 0.0867 | locus YNL071W, strain lat1, hits give low values 0.0765 | locus YNL183C, strain NPR1, hits give low values 0.00429 | locus YNL209W, strain ssb2, hits give low values 0.076 | locus YNL248C, strain rpa49, hits give low values 0.104 | locus YNL322C, strain KRE1 (second series), hits give low values 0.0819 | locus YNR049C, strain mso1, hits give low values 0.0835 | locus YOR001W, strain rrp6, hits give low values 0.0849 | locus YOR070C, strain gyp1, hits give low values 0.106 | locus YOR080W, strain dia2, hits give low values 0.0874 | locus YOR083W, strain WHI5, hits give low values 0.0797 | locus YOR106W, strain vam3, hits give low values 0.0829 | locus YOR231W, strain MKK1, hits give low values 0.122 | locus YOR265W, strain rbl2, hits give low values 0.072 | locus YOR270C, strain vph1, hits give low values 0.139 | locus YOR290C, strain snf2, hits give low values 0.0977 | locus YPL051W, strain arl3, hits give low values 0.0807 | locus YPL078C, strain atp4, hits give low values 0.0919 | locus YPL106C, strain sse1, hits give low values 0.139 | locus YPL240C, strain hsp82, hits give low values 0.0779 | locus YPL256C, strain CLN2, hits give low values 0.143

CN1CCC(c2c[nH]c3ccc(O)cc23)CC1
inactive: locus YAL040C, strain CLN3, hits give low values 0.986 | locus YCL061C, strain MRC1 (second series), hits give low values 1.01 | locus YDR150W, strain NUM1, hits give low values 1.01 | locus YDR363W, strain ESC2, hits give low values 1 | locus YER002W, strain NOP16, hits give low values 0.987 | locus YJR075W, strain HOC1, hits give low values 1.01 | locus YMR307W, strain GAS1, hits give low values 0.988 | locus YNL153C, strain GIM3, hits give low values 0.948 | locus YNL175C, strain NOP13, hits give low values 1.01 | locus YNL197C, strain WHI3, hits give low values 0.999 | locus YNL224C, strain SQS1, hits give low values 1.02 | locus YOR083W, strain WHI5 (second series), hits give low values 1.04 | locus YPL055C, strain LGE1, hits give low values 0.996
